TDP1 cell noCPT: qHTS for Inhibitors of human tyrosyl-DNA phosphodiesterase 1 (TDP1): qHTS in cells in absence of CPT. DT40 Tdp1-/- hTDP1 cells, no CPT, ATP luminescence, 48 h. Potency, µM (titrated, usually from 46.2 µM), inactives show top-dose activity change, negative = growth inhibition, hits mostly inhibitors. 15% of 420,000 active. AID 686978, 2013; note: nearly all actives have a fitted effect of over 55% in size
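No-CPT arm: Tdp1-/-;hTDP1 DT40 cells (400/well) plus compounds, incubated ≥48 hr at 37 °C. Readout CellTiter-Glo luminescence.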
HT1080-NT tox: kills 2HG-producing HT-1080-NT fibrosarcoma cells; Potency, µM (top dose mostly 46.1 µM), without a hit: at the highest dose activity, negative = less viability, usual class: cytotoxic; 1.6% of 360,000 active; AID 686970; HT-1080-NT fibrosarcoma viability, CellTiter-Glo ATP luminescence, 48 h;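 note: NT is the 2HG producing partner of a matched IDH1 knockdown line; 0% = DMSO-treated cells and -100% = media-only wells without cells; nearly all actives have a fitted effect of over 55% in size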
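HT-1080-NT; 750 cells/well; 5% FBS RPMI; 48 h compound, 37 degrees C; CellTiter-Glo luminescence; curve fitting and curve-class assignment.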
HT1080 IDH1KD tx: toxicity to HT-1080 IDH1 knockdown cells (counter line); Potency, µM (top dose mostly 46.1 µM), inactives show top-dose activity, negative = toxicity, actives largely listed as cytotoxic; AID 686971; HT-1080 IDH1 knockdown viability, ATP luminescence, 48 h; 2% of 360,000 active;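 note: 0% = DMSO wells and -100% = cell-free medium wells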
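HT-1080-IDH1KD cells (IDH1 knocked down), 750/well in RPMI with 5% FBS, treated with compound 48 h at 37 degrees C. Viability by CellTiter-Glo luminescence, normalised to DMSO and no-cell wells; concentration-response curves classed.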
KB-3-1 tox: KB-3-1 parental cell cytotoxicity; Potency, µM (series often up to 46.1 µM), actives largely listed as cytotoxic; KB-3-1 viability, CellTiter-Glo ATP luminescence, 72 h; 1.4% of 400,000 active; AID 1347075; note: nearly all actives have a fitted effect of over 60% in size
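Luminescent ATP read-out (CellTiter-Glo) measures survival of drug-naive KB-3-1 cells after 72 h compound exposure at 37 °C. Titration series was screened from lowest to highest concentration, with DMSO vehicle plates as background controls.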
TDP1 cell CPT: growth inhibition of DT40 Tdp1-/-;hTDP1 cells with camptothecin (screen for TDP1 inhibitors); Potency, µM (doses to about 46.2 µM), for the others: at the top dose activity change, negative = growth inhibition, usual class: inhibitors; 12% of 420,000 active; chicken DT40 Tdp1-/-;hTDP1 cells + 20 nM CPT, ATP luminescence, 48 h; note: nearly all actives have a fitted effect of over 55% in size
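Chicken DT40 Tdp1-/- cells stably complemented with human TDP1 were seeded at 400 cells/well in medium containing 20 nM camptothecin, exposed to pin-transferred compounds, and grown at 37 °C for at least 48 hr. Viability was read as ATP luminescence.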
KB-V1 MDR tox: kills drug-selected multidrug resistant KB-V1 cells; KB-V1 MDR cells viability, CellTiter-Glo, 72 h; Potency, µM (highest dose often 46.1 µM), most hits filed as cytotoxic; 3.4% of 400,000 active; note: nearly all actives have a fitted effect of over 60% in size
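Drug-selected KB-V1 cells, grown in DMEM lacking phenol red with 10% FBS, receive compound titrations; after three days at 37 degrees C, surviving cell ATP is quantified by CellTiter-Glo luminescence and responses normalized and curve-fitted.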
Starred values were filed as active, the others as inactive; i = inactive; ? = inconclusive; . = no result given; ! = not confirmed by another sample; [ ] = another dose, or the depositor's remark. Shown are actives, neighbours in structure and some others; about 19% of the full set was active somewhere. Calls come from the whole dose curve; as a rule, active = well fitted curve in the direction sought with a large enough effect; inconclusive = small, poorly fitted or top-dose-only effect, or another doubt; inactive = no such curve, though single readings can be large; an effect the other way counts as inactive or inconclusive. Unless noted, % is set by controls: 0 for no effect and ±100 for the full control effect; potency is the fitted concentration of half-maximal effect.

SMILES | TDP1 cell noCPT | HT1080-NT tox | HT1080 IDH1KD tx | KB-3-1 tox | TDP1 cell CPT | KB-V1 MDR tox
Oc1ccccc1N=Cc1sc2ccccc2c1Cl | 18µM* | 2% | -7% | i | ? | i
COc1ccc(Nc2oc(-c3ccc(COc4cccc(C)c4)o3)nc2C#N)cc1 | ? | . | . | i | ? | ?
COc1cccc(-c2nn(-c3ccc(F)cc3)cc2C(=O)NCC2CCCO2)c1 (configuration not stated) | 23µM* | -6% | -7% | ? | 23µM* | ?
O=C(Nc1ccc(Cl)cc1C(=O)Nc1ccc(Br)cn1)c1ccco1 | ? | -16% | ? | i | ? | 5.2µM*
O=C(NCc1ccccc1F)C1CCCN1C(=O)Nc1ccccc1 (configuration not stated) | -20% | 0% | 0% | i | 1% | i
CC1=NN(c2cccc(C(=O)O)c2)C(=O)/C1=C\C=C\c1ccco1 | ? | 4% | 0% | i | ? | i
CCOC(=O)[C@]12CCCC=C1N(Cc1ccc3c(c1)OCO3)C(=O)[C@H](CC(=O)NCCCCc1ccccc1)C2 | 21µM* | ? | 12µM* | ? | ? | ?
COc1ccc(CNC(=O)[C@@H]2CC=C[C@@H]3CCN(Cc4ccc(Cl)c(Cl)c4)C(=O)[C@@H]32)cc1 | 11µM* | -12% | -5% | ? | 23µM* | ?
COc1cccc2sc(N(CCN(C)C)C(=O)/C=C/c3cccs3)nc12 | 21µM* | -16% | ? | i | ? | i
Cc1ccc(NS(=O)(=O)c2ccc(C(=O)OCC(=O)NCC3CCCO3)cc2)cc1 (configuration not stated) | -26% | -6% | 8% | i | -2% | i
CCOC(=O)[C@]12CCC=C1N(Cc1ccc3c(c1)OCO3)C(=O)[C@H](CC(=O)NCCCN1CCCC1=O)C2 | -1% | 13% | 0% | i | 6% | ?
COC(=O)NC(=C(Cl)Cl)S(=O)(=O)c1ccccc1 | 10µM* | -2% | -3% | 16µM* | 6.5µM* | 18µM*
CCOCCOC(=O)c1ccc(NC(=O)/C=C/c2ccc(OC)c(OC)c2)cc1 | 9.2µM* | . | . | i | 26µM* | i
COc1ccc(-n2c(Cc3cccn3C)nnc2SCC(=O)Nc2nc(C)cs2)cc1 | -19% | -3% | -9% | i | -30% | i
COc1ccc(CNC(=O)Cn2nc(C)c3nn(-c4ccc(Cl)cc4)c(C)c3c2=O)cc1 | -22% | . | . | . | 4% | .
CCNC(=O)N1CCOCC1 | 6.3µM* | 5% | 2% | i | 0% | i
Cc1ccccc1OCC(=O)Nc1ccc(S(=O)(=O)N(Cc2ccccc2)c2ccccc2)cc1 | 5.8µM* | . | . | i | ? | i
CCNc1nc(C)nc2c1oc1ccccc12 | -21% | 0% | -7% | i | 0.58µM* | i
C/C(=N/NC(=O)c1cc2ccccc2cc1O)c1ccco1 | 13µM* | ? | ? | ? | 26µM* | ?
Cn1c(=O)[nH]c(=O)c2c1nc(N1CCCCC1)n2CCSc1ncccn1 | -14% | -2% | -1% | i | -16% | i
COc1ccc(NC(=O)CCS(=O)(=O)c2cccc3nonc23)cc1Cl | -16% | 1% | 5% | i | ? | i
C=CCn1cccc(C(=O)Nc2ccc(OC)c(Cl)c2)c1=O | ? | 0% | -3% | i | 6% | ?
OC[C@@H]1CN(Cc2ccc3c(c2)OCO3)C[C@H](n2cnc3c(NC4CCCC4)ncnc32)O1 | ? | -2% | 15% | i | ? | i
COC(=O)[C@]12CCCCC=C1N(CCC1=CCCCC1)C(=O)[C@H](CC(=O)N1CCCC1)C2 | 16µM* | 2% | -6% | i | ? | i
COC(=O)c1ccc(C(=O)OC)c(NC(=O)CN(C)Cc2ccccc2)c1 | 16µM* | -4% | -17% | i | -30% | i
SMILES | TDP1 cell noCPT | HT1080-NT tox | HT1080 IDH1KD tx | KB-3-1 tox | TDP1 cell CPT | KB-V1 MDR tox
Cc1cc2[nH]c(=O)c(=O)[nH]c2cc1S(=O)(=O)Nc1cccc(C(F)(F)F)c1 | -1% | . | . | i | 1% | i
COc1ccc(N2CCN(CCCNC(=O)CN3C(=O)COc4ccccc43)CC2)cc1 | -4% | 4% | -1% | i | ? | i
CCN(CC)S(=O)(=O)c1ccc(N/N=C/c2ccc(O)cc2)nc1 | -27% | -28% | -16% | i | ? | i
O=C(NCC1CCCN(C(=O)c2cccnc2)C1)c1ccc(-c2ccccc2)cc1 (configuration not stated) | 23µM* | -2% | 1% | i | ? | ?
CC(OC(=O)[C@@H](NS(=O)(=O)c1ccccc1)C(C)C)C(=O)c1c(N)n(C)c(=O)n(C)c1=O (some centres not stated) | -19% | 13% | 4% | i | -9% | i
O=C(O)c1cccc(Sc2cc(Cl)ccc2C(=O)O)c1 | 1% | -2% | -1% | i | 0% | i
C=CCOc1ccc(/C=C2\SC(=S)N(NS(=O)(=O)c3ccc(C)cc3)C2=O)cc1 | -8% | -13% | -19% | i | 9% | i
Cc1ccc(Cl)cc1NC1=C/C(=N\S(=O)(=O)c2cccs2)c2ccccc2C1=O | 2.9µM* | 3.7µM* | 4.6µM* | 3.3µM*! | 5.2µM* | 9.2µM*!
CC(=O)N1C[C@H]2CON(C)[C@H]2C[C@H]1c1cccc(-c2ccccc2C)c1 | -30% | -2% | -2% | i | -17% | i
O=C(NCc1cccs1)c1ccc2sc(C3=C[C@@H](O)[C@@H](O)[C@@H](CO)O3)nc2c1 | -14% | 2% | -1% | i | -20% | i
Cc1ccc(S(=O)(=O)N2CCCCC2)cc1NS(=O)(=O)c1cccc(C(=O)O)c1 | -20% | 11% | 16% | i | 2% | i
Cc1nnc(SCC2CCCO2)n1-c1ccccc1 (configuration not stated) | 1% | 6% | -5% | i | 7% | i
O=C(Cc1cccs1)NCc1ccc(Cl)cc1Cl | -13% | 11% | 0% | i | -1% | i
O=Cc1c[nH]c2ccc(OCc3ccccc3)cc12 | -19% | -7% | 2% | i | -4% | i

Source: PubChem
